# From PubChem BioAssay
# Shown are actives, neighbours in structure and some others; about 17% of the full set was active somewhere.
# TDP1 inh: blocks human tyrosyl-DNA phosphodiesterase 1. recombinant TDP1, AlphaScreen DNA substrate cleavage. Potency, µM (series often up to 130 µM), hits mostly inhibitors. actives 0.28% (n = 350,000). Q9NUW8. AID 485290; further: nearly all actives have a fitted effect of over 40% in size
# Target sequence (Q9NUW8 whole entry, looked up): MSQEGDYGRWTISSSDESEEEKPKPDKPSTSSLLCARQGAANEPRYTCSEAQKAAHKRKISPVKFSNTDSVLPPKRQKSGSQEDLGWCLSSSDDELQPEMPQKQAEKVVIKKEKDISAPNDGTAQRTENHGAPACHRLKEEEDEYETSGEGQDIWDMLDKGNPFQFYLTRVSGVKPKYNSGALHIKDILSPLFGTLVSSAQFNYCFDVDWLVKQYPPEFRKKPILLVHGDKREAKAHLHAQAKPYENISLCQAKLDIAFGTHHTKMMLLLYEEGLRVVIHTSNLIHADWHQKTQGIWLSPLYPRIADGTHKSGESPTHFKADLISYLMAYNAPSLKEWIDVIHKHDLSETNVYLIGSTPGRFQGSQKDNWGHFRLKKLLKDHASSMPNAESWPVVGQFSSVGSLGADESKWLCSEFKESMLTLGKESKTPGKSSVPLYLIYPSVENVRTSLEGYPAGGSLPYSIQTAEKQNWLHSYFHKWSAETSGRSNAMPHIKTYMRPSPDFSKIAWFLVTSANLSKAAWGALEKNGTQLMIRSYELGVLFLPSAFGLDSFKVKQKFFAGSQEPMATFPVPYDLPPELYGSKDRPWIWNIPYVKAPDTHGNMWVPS
#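 Recombinant human Tdp1 (E. coli-expressed, 1 nM final) preincubated with compounds 15 min at room temperature, then 5'-biotin/3'-phosphotyrosine-FITC DNA substrate (15 nM final) added for 5 min. AlphaScreen beads (10 ug/ml final) added 10 min; cleavage lowers signal.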
# ClpP mod: qHTS Assay for Activators of ClpP; ATP-dependent Clp protease proteolytic subunit (Bacillus subtilis (strain 168)), P80244; purified B. subtilis ClpP, FRET peptide cleavage, 20 min; Potency, µM (doses to about 57.5 µM); actives 1.9% (n = 340,000); AID 651965, 2013; active means well fitted falling curve with a large enough effect; inconclusive means small, poorly fitted or top-dose-only effect; inactive means no such curve, though single readings can be large or run the other way; further: the source files actives as falling curves though it sought activators and does not explain the sign; nearly all actives have a fitted effect of over 65% in size
#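 FRET quenching reversal measured ClpP activation: 10 microg/mL B. subtilis ClpP at pH 8 with the FRET-FV decapeptide, read at 430 nm after 320 nm excitation. The 20-min minus 0-min signal was scaled between DMSO/no-enzyme wells and ADEP (5.8 microM final).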
# TDP1 cell noCPT: qHTS for Inhibitors of human tyrosyl-DNA phosphodiesterase 1 (TDP1): qHTS in cells in absence of CPT. DT40 Tdp1-/- hTDP1 cells, no CPT, ATP luminescence, 48 h. Potency, µM (top dose mostly 46.2 µM), usual class: inhibitors. actives 15% (n = 420,000); further: nearly all actives have a fitted effect of over 55% in size
#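 Compound effects on proliferation are scored in DT40 Tdp1-/-;hTDP1 cells in the absence of CPT. ATP levels (CellTiter-Glo luminescence) are recorded after a ≥48 hr, 37 °C incubation.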
# DT40 TDP1 CPT: growth inhibition of DT40 Tdp1-/-;hTDP1 cells with camptothecin (screen for TDP1 inhibitors). chicken DT40 Tdp1-/-;hTDP1 cells + 20 nM CPT, ATP luminescence, 48 h. Potency, µM (doses to about 46.2 µM), most hits filed as inhibitors. actives 12% (n = 420,000). AID 686979; further: nearly all actives have a fitted effect of over 55% in size
#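 Cell growth measured by CellTiter-Glo luminescence after a minimum 48 h, 37 C compound exposure with 20 nM CPT in Tdp1-knockout DT40 cells stably expressing hTDP1, seeded 400/well; qHTS titration format.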
# Hits are given with their value; - = inactive; ? = inconclusive; . = no result shown; ! = repeats disagree; [ ] = dose if it differs, or a comment. Unless noted, the call rests on the fitted dose curve; in most records, active means well fitted curve in the direction sought with a large enough effect; inconclusive means small, poorly fitted or top-dose-only effect, or another doubt; inactive means no such curve, though single readings can be large; an effect the other way counts as inactive or inconclusive.
SMILES,TDP1 inh,ClpP mod,TDP1 cell noCPT,DT40 TDP1 CPT
CCOc1cc(CNC(=O)c2ccc(Cn3c(=O)c4cccn4c4cccnc43)cc2)ccc1OC,-,-,?,-
CC(C)c1cccc(-c2csc(C(C)(O)c3cccc(F)c3)n2)c1 (centres undefined),.,-,?,20.6µM
CCOc1ccccc1-n1nnnc1SCC(=O)NC(=O)Cc1ccccc1,-,25.1µM,-,-
CCOc1ccc(-c2nc(C#N)c(NCc3ccco3)o2)cc1,-,.,?,21µM
CCOC(=O)c1nn(-c2ccc(OCC)cc2)c2nc(-c3ccco3)c(C#N)c(=O)n12,-,-,23.1µM,?
CC(=O)Nc1ccc(S(=O)(=O)N(C)CC(=O)Nc2ccccc2N2CCCC2)cc1,-[0.505 µM],-,?,?
CCOc1ccc(C(=O)CCC(=O)N(CC)CC(=O)NCc2cccs2)cc1,.,-,?,-
Cc1ccc2oc(C(=O)NCc3ncc(C)[nH]3)c(C)c2c1,-,-,?,5.17µM
Cc1cccc(C)c1Nc1nnc(SCC(=O)Nc2cc(S(=O)(=O)N3CCCCC3)ccc2Cl)s1,-,-,21µM,?
COc1cccc(NC(=O)c2oc3ccccc3c2NC(=O)C(C)(C)C)c1,-,?,?,?
Cc1ccccc1OCc1nc2ccccc2c(=O)n1/N=C/c1c[nH]c2ccccc12,-,-,-,-
COc1ccc(-c2csc(C(C)(O)c3ccc(F)c(F)c3)n2)cc1 (centres undefined),.,-,?,?
Cc1ccc(NC(=O)c2ccc3nc[nH]c3c2)c(O)c1,-,-,-,-
Cn1c(SCC(=O)N2CCc3ccccc32)nc2cccnc21,-,-,20.6µM,16.4µM
CC(C)c1nc2ccc(C(=O)NCCCN3CCN(c4ccccc4)CC3)cc2o1,-,-,?,?
COc1ccccc1C1=Nn2c(nnc2-c2cccc(OC)c2OC)SC1,-,.,.,.
Nc1c(C(=O)NCc2cccs2)nnn1CC(=O)Nc1cccc(F)c1,-,-,-,-
Cc1ccccc1OCCN1CCCC1,79µM,-,-,-
Fc1ccc(/C=N/NC(=S)Nc2ccc(Cl)cc2Cl)cc1,-,.,5.2µM,7.3µM
Cc1noc(-c2ccc(-c3noc(-c4ccc([N+](=O)[O-])c(C)c4)n3)cc2)n1,-,-,-,-
Cc1cc(Cl)ccc1NC(=O)C1CCN(c2nnc(-n3c(C)ccc3C)s2)CC1,-,-,21µM,?
COc1ccc(S(=O)(=O)Nc2ccc3c(c2)C(=O)N([C@H](C)CO)C[C@H](C)[C@@H](CN(C)C(=O)Nc2ccc(F)cc2)OCCCC[C@H](C)O3)cc1,.,-,23.1µM,?
C[C@@H](NC(=O)c1nc[nH]c1C(=O)NCC(=O)OC(C)(C)C)c1ccccc1,.,-,-,-
O=C(CCS(=O)(=O)c1ccc2c(c1)NC(=O)CO2)NCCc1ccc(Cl)cc1,-,-,-,-
O=C(c1ccc2c(=O)n(CCc3ccccc3)c(=O)[nH]c2c1)N1CCN(c2ccccc2)CC1,-,-,?,?
SMILES,TDP1 inh,ClpP mod,TDP1 cell noCPT,DT40 TDP1 CPT
COc1ccc(C(=O)NC(=S)NNC(=O)COc2ccccc2)cc1,-,.,?,15µM
N#Cc1ccc(CS(=O)(=O)c2nnnn2-c2ccccc2)cc1,-,.,.,.
CC(C)NC(=O)N1CC2(CCN(C(=O)c3ccco3)CC2)C1,.,.,-,-
COc1ccccc1-c1nnc2sc(-c3cc4ccccc4o3)nn12,-,-,1µM,1.2µM
Cc1ccc2c(Sc3ccc(Cl)cc3)c(C(=O)N3CCC(C)CC3)[nH]c2c1,-,-,20.6µM,16.4µM
CCOc1ccccc1-c1noc(CSc2nnc(-c3ccccc3)n2-c2ccc(F)cc2)n1,-,-,13µM,12µM
Cc1cc2oc(=O)cc(Cn3nnc(-c4ccc(Cl)cc4)n3)c2cc1C(C)C,-,.,.,.
COc1ccccc1N1CCN(C(=O)C2CCN(S(=O)(=O)c3ccccc3F)CC2)CC1,-,-,23µM,?
COc1cc(/C=C(\C#N)c2nc3ccccc3[nH]2)cc(Cl)c1OCc1ccccc1Cl,-,?,18.4µM,7.31µM
COc1ccc(OCC2c3cc(OC)c(OC)cc3CCN2C(=O)C(C)C)cc1 (centres undefined),-,.,23µM,?
CCc1ccc(NC(=O)Cn2nnc(-c3ccccc3N)n2)cc1,-,-,-,?
CC[C@]12C(=O)N(C)C[C@H]([C@@H]3C(=O)N(Cc4ccccc4)C(=O)[C@@H]31)N2C(=O)c1ccc(F)cc1,.,-,-,-
COc1ccc(CN2COc3ccc4c(oc(=O)c5ccccc54)c3C2)cc1OC,-,-,-,-
COc1cccc(CN(C)CC2CCCN(CCc3ccccc3C)C2)c1 (centres undefined),.,-,18µM,?
O=C(Cc1c(Cl)cccc1Cl)Nc1cccc(S(=O)(=O)N2CCOCC2)c1,-,.,-,-
O=C(c1ccco1)N1CCN(c2ccc([N+](=O)[O-])c(N3CCOCC3)c2)CC1,-,.,-,-
Cc1ccc(C)c2[nH]c(=O)c(C(c3nnnn3C(C)(C)C)N3CC=C(c4ccc(F)cc4)CC3)cc12 (centres undefined),-,-,16µM,?
CCOc1ccccc1N(C)C(=O)c1cc(S(=O)(=O)NCc2ccc(C)cc2)ccc1F,-,-,21µM,18µM
O=C1CCC[C@@H]2[C@H]3CCC[N+]4([O-])CCC[C@@H](CN12)[C@@H]34 (some centres undefined),.,.,-,-
C[C@@]12CCC(=O)C[C@@H]1CC(=O)[C@H]1[C@H]3CCC[C@]3(C)C(=O)C[C@@H]12 (tested in a mixture with another compound),-[21 µM],.,.,.
Cc1cccc(COCC(Cc2ccccc2)N2CCN(C(=O)c3ccc(Cl)c(Cl)c3)CCC2=O)c1 (centres undefined),-,-,?,21µM
Cn1c(=O)c2c(ncn2CC(COCc2ccccc2)OCc2ccccc2)n(C)c1=O (centres undefined),-,-,?,?
COc1ccc(NC(=O)N(C)C[C@H]2OCCCC[C@H](C)Oc3ccc(NS(=O)(=O)c4cn(C)cn4)cc3C(=O)N([C@H](C)CO)C[C@@H]2C)cc1,.,-,-,-
CCOc1ccc2c(c1)C(C)=CC(C)(C)N2S(=O)(=O)c1ccc(NC(C)=O)cc1,-,-,1.3µM,1µM
O=C(Nc1ccc(-c2nc3cccnc3s2)cc1)C1CCCO1 (centres undefined),-,-,21µM,23µM
SMILES,TDP1 inh,ClpP mod,TDP1 cell noCPT,DT40 TDP1 CPT
COc1ccc(-c2nn3c(-c4cc(-c5ccccc5)n[nH]4)nnc3s2)cc1OC,-,-,4.47µM,2.82µM
COc1nc(C)ccc1-c1noc(-c2ccccn2)n1,-,-,-,-
COc1cccc(-c2cnc(C(O)c3c(C)ccc4ccccc34)[nH]2)c1 (centres undefined),.,-,?,?
COc1ccc(-n2nnnc2SCC(=O)Nc2ccccc2F)cc1,.,-,?,-
CCOC(=O)[C@]12CCC=C1N(Cc1ccccc1)C(=O)[C@H](CC(=O)NCCCCc1ccccc1)C2,.,-,21µM,?
CCOC(=O)[C@]12CCCC=C1N(Cc1ccco1)C(=O)[C@H](CC(=O)NCCC(C)C)C2,.,-,16µM,?
Cc1cc(F)ccc1S(=O)(=O)Nc1ccc(C(=O)N2CCCCC2)cc1,-,.,?,?
Cc1nc(-n2[nH]c3c(c2=O)CCCC3)[nH]c(=O)c1Cc1ccccc1,-,-,3.3µM,2.9µM
CC(=O)c1ccc(NC(=O)C(C)N2CCN(C/C=C/c3ccccc3)CC2)cc1 (centres undefined),-,.,?,-
Cc1cc2ccccn2c1C(=O)c1ccccc1Br,-,.,?,16µM
